From PubChem BioAssay AID492948 (National Center for Advancing Translational Sciences (NCATS), 2010)
Inconclusive results are not listed. Values without a mark were called inactive. Calls of active or inactive are those of the source. Calls follow the shape of the dose curve; as a rule, active = well fitted activation curve with a large enough effect; inconclusive = small, poorly fitted or top-dose-only effect; inactive = no such curve, though single readings can be large or run the other way.

Assay: qHTS Assay for Agonists of the Relaxin Receptor RXFP1: V1B Hit Validation;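 also: counter-screen in HEK293 cells expressing V1B rather than RXFP1 for selectivity; nearly all actives have a fitted effect of over 65% in size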;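 as to activation: cAMP accumulation with PDE4 inhibitor Ro 20-1724 present during compound exposure; 0% = buffer alone basal and 100% = 29 nM porcine relaxin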
Conditions: HEK293 V1B cells, cAMP TR-FRET, 30 min; series mostly up to 115 µM; activation: at the top concentration
Method in brief: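 TR-FRET cAMP readout (ex 320, em 615/665 nm) after 30 min RT lysis with d2-cAMP/cryptate antibody. Before that: HEK293 cells, compounds 30 min 37C, Ro 20174 present. Hill-fit EC50s.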
Potency is read from the fitted curve at half-maximal effect.

SMILES	Potency	activation
O=C(Cn1cnc2c(nnn2-c2ccc(F)cc2)c1=O)NCC1CCCO1 (stereo not given)	8.7 µM (active)	–
Nc1ncnc2c1ncn2[C@@H]1O[C@H](COS(=O)(=O)O)[C@@H](O)[C@H]1O	6.9 µM (active)	–
COc1cccc(C(=O)CSc2nnc(-c3cc(OC)cc(OC)c3)o2)c1	10.9 µM (active)	–
CC1CCN(S(=O)(=O)c2ccc3nc(N4CCN(c5ccccc5)CC4)ccc3c2)CC1	13.8 µM (active)	–
CCN(CC)CCCCCC(=O)Nc1ccccc1C(=O)Nc1ccccc1	–	-2.76% [at 127 µM]
Nc1c(Cl)cc(-c2[nH]c3cc(C(=O)NCCO)ccc3c(=O)c2O)cc1Cl	34.6 µM (active)	–
CC1(C)Cc2nc3sc4c(SCC(=O)NC(c5ccccc5)c5ccccc5)ncnc4c3cc2CO1	3.46 µM (active)	–
Cn1c(=O)c2c(ncn2CC(=O)N/N=C/c2cn[nH]c2-c2ccc(F)cc2)n(C)c1=O	21.8 µM (active)	–
CCc1ccc(-c2nc3ccc(Br)cc3c(C(=O)O)c2C)s1	3.46 µM (active)	–
O=C(Nc1cc(S(=O)(=O)N2CCOCC2)ccc1N1CCOCC1)c1cn2ccccc2n1	30.9 µM (active)	–
O=C(O)c1ccc(N2C(=O)c3cccc4c(C(=O)O)ccc(c34)C2=O)cc1	47.3 µM (active)	–
CCOC(=O)C1CCN(C(=O)c2cc3c(=O)n4ccccc4nc3s2)CC1	43.6 µM (active)	–
Cc1ccc(C(=O)Nc2cccc(C(F)(F)F)c2)cc1NC(=O)c1cnnc2ccccc12	–	4.89%
c1ccc(COn2nnc3ccccc32)c(COn2nnc3ccccc32)c1	–	7.79% [at 44.9 µM]
COc1ccc(CN2C(=O)c3cccnc3C2=O)cc1S(=O)(=O)NC1CCCCC1C (stereo not given)	38.9 µM (active)	–
